# In publication PMC5540273 (PLoS ONE, 2017):
# Several values for one entry are separate records, joined by “and”; a condition that tells them apart may be missing. Equal entries are not always repeated. Where two headings read alike, the source gives them in different places.
# What was measured:
# CDK4-cyclinD3 = details: n = 1
# CDK4 = details: n = 1
# CDK5 = details: concentration: 1 μM, replicates: in singlicate; n = 1
# CDK7 = details: concentration: 1 μM, replicates: in singlicate, n = 1
# CDK8 = details: concentration: 1 μM, replicates: in singlicate, n = 1
# CDK9 = details: concentration: 1 μM, replicates: in singlicate; n = 1
# CDKL1 = details: concentration: 1 μM, replicates: in singlicate, n = 1
# CDKL2 = details: concentration: 1 μM, replicates: in singlicate, n = 1
# CDKL3 = details: concentration: 1 μM, replicates: in singlicate, n = 1
# CDKL5 = details: concentration: 1 μM, replicates: in singlicate; n = 1
# CHEK1 = details: concentration: 1 μM, replicates: in singlicate, n = 1
# CHEK2 = details: concentration: 1 μM, replicates: in singlicate, n = 1
# CIT = details: concentration: 1 μM, replicates: in singlicate, n = 1
# CLK1 = details: concentration: 1 μM, replicates: in singlicate, n = 1
# CLK2 = details: concentration: 1 μM, replicates: in singlicate; n = 1
# CLK3 = details: concentration: 1 μM, replicates: in singlicate, n = 1
# CLK4 = details: concentration: 1 μM, replicates: in singlicate, n = 1
# CSF1R-autoinhibited = details: concentration: 1 μM, replicates: in singlicate, n = 1
# CSF1R = details: concentration: 1 μM, replicates: in singlicate, n = 1
# CSK = details: concentration: 1 μM, replicates: in singlicate, n = 1
# [1] = concentration: 1 μM, replicates: in singlicate, 1 µM
# [2] = concentration: 1 μM, replicates: in singlicate
# 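Further: KINOMEscan kinase panel screen.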
smiles,measurement,setting,value
CC(C)(CN)c1nc(-c2ccc(Cl)c(O)c2)c(-c2ccncc2)[nH]1.O=C(O)C(F)(F)F [SB-477794],%Inh,CDK4-cyclinD3; [1],32% and 0%
same,%Inh,CDK4; [1],39% and 51%
same,%Inh,CDK5,0%
same,%Inh,CDK7; 1 µM,0% and 14%
same,%Inh,CDK8; 1 µM,59% and 64%
same,%Inh,CDK9,0%
same,%Inh,CDKL1; 1 µM,3% and 10%
same,%Inh,CDKL2; 1 µM,14% and 0%
same,%Inh,CDKL3,0%
same,%Inh,CDKL5,0%
same,%Inh,CHEK1; 1 µM,20% and 10%
same,%Inh,CHEK2; 1 µM,41% and 59%
same,%Inh,CIT; 1 µM,100% and 99.4%
same,%Inh,CLK1; 1 µM,14% and 3%
same,%Inh,CLK2,0%
same,%Inh,CLK3; 1 µM,1% and 11%
same,%Inh,CLK4; 1 µM,6% and 11%
same,%Inh,CSF1R-autoinhibited; 1 µM,12% and 52%
same,%Inh,CSF1R; 1 µM,50% and 43%
same,%Inh,CSK; 1 µM,44% and 28%
CC(C)(C)n1cnc2c(N)ncnc21 [SKF-97359],%Inh,CDK4-cyclinD3; [2],0%
same,%Inh,CDK4; [2],0%
same,%Inh,CDK5,0%
same,%Inh,CDK7,0%
same,%Inh,CDK8,66%
same,%Inh,CDK9,0%
same,%Inh,CDKL1,0%
same,%Inh,CDKL2,28%
same,%Inh,CDKL3,0%
same,%Inh,CDKL5,0%
same,%Inh,CHEK1,0%
same,%Inh,CHEK2,2%
same,%Inh,CIT,32%
same,%Inh,CLK1,14%
same,%Inh,CLK2,0%
same,%Inh,CLK3,0%
same,%Inh,CLK4,11%
same,%Inh,CSF1R-autoinhibited,28%
same,%Inh,CSF1R,0%
same,%Inh,CSK,0%
O=C(NCCNc1ccnc(Nc2ccc(F)cc2)n1)Nc1ccccc1F [GSK1379880],%Inh,CDK4-cyclinD3; [2],3%
same,%Inh,CDK4; [2],28%
same,%Inh,CDK5,0%
same,%Inh,CDK7,0%
same,%Inh,CDK8,0%
same,%Inh,CDK9,0%
same,%Inh,CDKL1,0%
same,%Inh,CDKL2,15%
same,%Inh,CDKL3,0%
same,%Inh,CDKL5,0%
same,%Inh,CHEK1,11%
same,%Inh,CHEK2,0%
same,%Inh,CIT,47%
same,%Inh,CLK1,24%
same,%Inh,CLK2,0%
same,%Inh,CLK3,2%
same,%Inh,CLK4,0%
same,%Inh,CSF1R-autoinhibited,0%
same,%Inh,CSF1R,9%
same,%Inh,CSK,0%
N#Cc1c(N2CCOCC2)sc(-c2ccn[nH]2)c1-c1ccc(Cl)cc1,%Inh,CDK4-cyclinD3; [2],2%
same,%Inh,CDK4; [2],29%
same,%Inh,CDK5,15%
same,%Inh,CDK7,43%
same,%Inh,CDK8,0%
same,%Inh,CDK9,0%
same,%Inh,CDKL1,0%
same,%Inh,CDKL2,0%
same,%Inh,CDKL3,0%
same,%Inh,CDKL5,0%
same,%Inh,CHEK1,15%
same,%Inh,CHEK2,15%
same,%Inh,CIT,24%
same,%Inh,CLK1,6%
same,%Inh,CLK2,0%
same,%Inh,CLK3,16%
same,%Inh,CLK4,0%
same,%Inh,CSF1R-autoinhibited,8%
same,%Inh,CSF1R,34%
same,%Inh,CSK,17%
Fc1ccc(-c2ncn(CCCN3CCOCC3)c2-c2ccccn2)cc1 [SB-211742],%Inh,CDK4-cyclinD3; [2],0%
same,%Inh,CDK4; [2],0%
same,%Inh,CDK5,0%
same,%Inh,CDK7,0%
same,%Inh,CDK8,29%
same,%Inh,CDK9,0%
same,%Inh,CDKL1,40%
same,%Inh,CDKL2,49%
same,%Inh,CDKL3,4%
same,%Inh,CDKL5,5%
same,%Inh,CHEK1,0%
same,%Inh,CHEK2,0%
same,%Inh,CIT,8%
same,%Inh,CLK1,8%
same,%Inh,CLK2,8%
same,%Inh,CLK3,3%
same,%Inh,CLK4,0%
same,%Inh,CSF1R-autoinhibited,0%
same,%Inh,CSF1R,0%
same,%Inh,CSK,0%
O=c1cc(N2CCOCC2)nc2n(Cc3cccc(Cl)c3Cl)c(C3CC3)nn12 [GSK2358994],%Inh,CDK4-cyclinD3; 1 µM,0%
same,%Inh,CDK4; 1 µM,0%
same,%Inh,CDK5,7%
same,%Inh,CDK7,5%
same,%Inh,CDK8,0%
same,%Inh,CDK9,0%
same,%Inh,CDKL1,20%
same,%Inh,CDKL2,0%
same,%Inh,CDKL3,0%
same,%Inh,CDKL5,0%
same,%Inh,CHEK1,15%
same,%Inh,CHEK2,0%
same,%Inh,CIT,0%
same,%Inh,CLK1,27%
same,%Inh,CLK2,25%
same,%Inh,CLK3,14%
same,%Inh,CLK4,0%
same,%Inh,CSF1R-autoinhibited,0%
same,%Inh,CSF1R,0%
same,%Inh,CSK,8%
COc1cc2ncn(-c3cc(OCc4sccc4Cl)c(C(N)=O)s3)c2cc1OC [GSK448459],%Inh,CDK4-cyclinD3; [2],0%
same,%Inh,CDK4; [2],12%
same,%Inh,CDK5,0%
same,%Inh,CDK7,0%
same,%Inh,CDK8,69%
same,%Inh,CDK9,0%
same,%Inh,CDKL1,23%
same,%Inh,CDKL2,33%
same,%Inh,CDKL3,0%
same,%Inh,CDKL5,0%
same,%Inh,CHEK1,0%
same,%Inh,CHEK2,6%
same,%Inh,CIT,27%
same,%Inh,CLK1,39%
same,%Inh,CLK2,23%
same,%Inh,CLK3,2%
same,%Inh,CLK4,14%
same,%Inh,CSF1R-autoinhibited,0%
same,%Inh,CSF1R,18%
same,%Inh,CSK,10%
Cl.Cl.Cl.Fc1ccc(-c2ncn(C3CCNCC3)c2-c2ccnc(Nc3ccccc3)n2)cc1 [SB-238039],%Inh,CDK4-cyclinD3; [2],0%
same,%Inh,CDK4; [1],18% and 19%
same,%Inh,CDK5,0%
same,%Inh,CDK7; 1 µM,19% and 33%
same,%Inh,CDK8; 1 µM,49% and 19%
same,%Inh,CDK9,0%
same,%Inh,CDKL1; 1 µM,34% and 37%
same,%Inh,CDKL2; 1 µM,0% and 29%
same,%Inh,CDKL3; 1 µM,5% and 15%
same,%Inh,CDKL5,0%
same,%Inh,CHEK1,0%
same,%Inh,CHEK2; 1 µM,0% and 39%
same,%Inh,CIT; 1 µM,99.5% and 97.5%
same,%Inh,CLK1; 1 µM,0% and 1%
same,%Inh,CLK2,0%
same,%Inh,CLK3; 1 µM,6% and 21%
same,%Inh,CLK4; 1 µM,37% and 14%
same,%Inh,CSF1R-autoinhibited; 1 µM,27% and 19%
same,%Inh,CSF1R; 1 µM,1% and 14%
same,%Inh,CSK; 1 µM,0% and 10%
NS(=O)(=O)c1cccc(-c2ccc3nccc(-c4cccc(S(N)(=O)=O)c4)c3c2)c1 [GW867253],%Inh,CDK4-cyclinD3; [2],0%
same,%Inh,CDK4; [2],19%
same,%Inh,CDK5,0%
same,%Inh,CDK7,4%
same,%Inh,CDK8,36%
same,%Inh,CDK9,0%
same,%Inh,CDKL1,27%
same,%Inh,CDKL2,16%
same,%Inh,CDKL3,20%
same,%Inh,CDKL5,5%
same,%Inh,CHEK1,0%
same,%Inh,CHEK2,0%
same,%Inh,CIT,0%
same,%Inh,CLK1,0%
same,%Inh,CLK2,25%
same,%Inh,CLK3,0%
same,%Inh,CLK4,1%
same,%Inh,CSF1R-autoinhibited,0%
same,%Inh,CSF1R,0%
same,%Inh,CSK,0%
NS(=O)(=O)CCc1cccc(Nc2nccc(-c3c(-c4cccc(NC(=O)c5c(F)cccc5F)c4)nn4ccccc34)n2)c1 [GSK336735],%Inh,CDK4-cyclinD3; [2],0%
same,%Inh,CDK4; [2],19%
same,%Inh,CDK5,0%
same,%Inh,CDK7,0%
same,%Inh,CDK8,0%
same,%Inh,CDK9,0%
same,%Inh,CDKL1,0%
same,%Inh,CDKL2,25%
same,%Inh,CDKL3,0%
same,%Inh,CDKL5,1%
same,%Inh,CHEK1,4%
same,%Inh,CHEK2,0%
same,%Inh,CIT,53%
same,%Inh,CLK1,27%
same,%Inh,CLK2,10%
same,%Inh,CLK3,100%
same,%Inh,CLK4,21%
same,%Inh,CSF1R-autoinhibited,21%
same,%Inh,CSF1R,99.7%
same,%Inh,CSK,97.5%
COc1ccc(COc2cc(-n3cnc4ccccc43)sc2C(N)=O)cc1 [GSK1024304],%Inh,CDK4-cyclinD3; [2],0%
same,%Inh,CDK4; [2],40%
same,%Inh,CDK5,0%
same,%Inh,CDK7,0%
same,%Inh,CDK8,29%
same,%Inh,CDK9,0%
same,%Inh,CDKL1,7%
same,%Inh,CDKL2,18%
same,%Inh,CDKL3,0%
same,%Inh,CDKL5,0%
same,%Inh,CHEK1,0%
same,%Inh,CHEK2,0%
same,%Inh,CIT,29%
same,%Inh,CLK1,27%
same,%Inh,CLK2,48%
same,%Inh,CLK3,17%
same,%Inh,CLK4,12%
same,%Inh,CSF1R-autoinhibited,0%
same,%Inh,CSF1R,4%
same,%Inh,CSK,0%
Nc1nccc(-c2c(-c3ccc(F)cc3)ncn2C2CCN(CC(F)(F)F)CC2)n1 [SB-236560],%Inh,CDK4-cyclinD3; [2],97.9%
same,%Inh,CDK4; [2],52%
same,%Inh,CDK5,0%
same,%Inh,CDK7,10%
same,%Inh,CDK8,70%
same,%Inh,CDK9,0%
same,%Inh,CDKL1,18%
same,%Inh,CDKL2,11%
same,%Inh,CDKL3,0%
same,%Inh,CDKL5,0%
same,%Inh,CHEK1,0%
same,%Inh,CHEK2,38%
same,%Inh,CIT,66%
same,%Inh,CLK1,0%
same,%Inh,CLK2,6%
same,%Inh,CLK3,17%
same,%Inh,CLK4,0%
same,%Inh,CSF1R-autoinhibited,68%
same,%Inh,CSF1R,0%
same,%Inh,CSK,0%
O=C(NOCC1CC1)c1ccc(F)c(F)c1Nc1ccc(I)cc1Cl,%Inh,CDK4-cyclinD3; [2],0%
same,%Inh,CDK4; [2],0%
same,%Inh,CDK5,5%
same,%Inh,CDK7,0%
same,%Inh,CDK8,0%
same,%Inh,CDK9,0%
same,%Inh,CDKL1,0%
same,%Inh,CDKL2,0%
same,%Inh,CDKL3,20%
same,%Inh,CDKL5,0%
same,%Inh,CHEK1,0%
same,%Inh,CHEK2,21%
same,%Inh,CIT,0%
same,%Inh,CLK1,0%
same,%Inh,CLK2,3%
same,%Inh,CLK3,0%
same,%Inh,CLK4,0%
same,%Inh,CSF1R-autoinhibited,0%
same,%Inh,CSF1R,0%
same,%Inh,CSK,0%
O=C1Cc2cc(Nc3nc(NCc4cccc(S(=O)(=O)C(F)(F)F)c4)ncc3C(F)(F)F)ccc2N1,%Inh,CDK4-cyclinD3; [2],0%
same,%Inh,CDK4; [2],27%
same,%Inh,CDK5,14%
same,%Inh,CDK7,4%
same,%Inh,CDK8,3%
same,%Inh,CDK9,10%
same,%Inh,CDKL1,21%
same,%Inh,CDKL2,4%
same,%Inh,CDKL3,3%
same,%Inh,CDKL5,18%
same,%Inh,CHEK1,0%
same,%Inh,CHEK2,0%
same,%Inh,CIT,0%
same,%Inh,CLK1,0%
same,%Inh,CLK2,0%
same,%Inh,CLK3,0%
same,%Inh,CLK4,0%
same,%Inh,CSF1R-autoinhibited,0%
same,%Inh,CSF1R,9%
same,%Inh,CSK,3%
Nc1nc(-c2ccc3c(N)n[nH]c3c2)cc(N2CCCC2)n1 [GSK2227430],%Inh,CDK4-cyclinD3; [2],0%
same,%Inh,CDK4; [2],0%
same,%Inh,CDK5,0%
same,%Inh,CDK7,0%
same,%Inh,CDK8,0%
same,%Inh,CDK9,0%
same,%Inh,CDKL1,72%
same,%Inh,CDKL2,0%
same,%Inh,CDKL3,0%
same,%Inh,CDKL5,0%
same,%Inh,CHEK1,9%
same,%Inh,CHEK2,0%
same,%Inh,CIT,0%
same,%Inh,CLK1,26%
same,%Inh,CLK2,1%
same,%Inh,CLK3,0%
same,%Inh,CLK4,36%
same,%Inh,CSF1R-autoinhibited,0%
same,%Inh,CSF1R,2%
same,%Inh,CSK,0%
